Only some compounds are listed: those with a hit (about 1.4% of all), similar ones and a draw of the others.
IDE cell activ: human IDE activators in live cells, primary screen, fluorescence polarization, HEK cells, FAbeta-B substrate. activation, % at 5.96 µM. 0.073% of 340,000 active. AID 493087, 2011. FAbeta-B cleavage; 0% vehicle, 100% cell-free pure enzyme wells;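 active = activation above the mean of all tested compounds plus 3 SD, set per screening campaign, cut at about 17% in these data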
HNF4A DNA FP: change in binding of human HNF4A to DNA, primary screen, biochemical, fluorescence polarization, FITC-DNA | 0.3% of 360,000 active | activity change, % at 10 µM | 1 h | AID 1224865, 2016 | Hepatocyte nuclear factor 4-alpha (Homo sapiens), P41235; in the data active = activity change above about 30%, passing the limit was not always enough
TPT1 inhibitor: Candida albicans TPT1 enzyme inhibitors, primary screen, biochemical, fluorescence polarization; tRNA 2'-phosphotransferase TPT1 (Candida albicans SC5314); inhibition, % at 5 µM; AID 1962, 2009; 0.81% of 300,000 active; recombinant caTPT1, FP RNA substrate dephosphorylation;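 active = inhibition above the mean of all tested compounds plus 3 SD, set per screening campaign, cut at about 24% in these data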
IDE inh: human IDE inhibitors in live cells, primary screen, fluorescence polarization, HEK cells, FAbetaB substrate; inhibition, % at 5.59 µM; FAbetaB cleavage; Insulin-degrading enzyme (Homo sapiens), P14735; 0.41% of 320,000 active;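 active = percent inhibition above the average of all tested compounds plus 3 SD, set per screening campaign, cut at about 16% in these data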;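 note: IDE supplied by intact live HEK cells; FP after avidin binding of uncleaved biotin substrate so inhibition keeps polarization high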
CRFBP-R2 agonist: agonists of CRF-BP/CRF-R2 complex, primary screen, cell-based, HEK293, calcium dye fluorescence, uHTS | activation, % at 13.2 µM | CRF-binding protein / CRF receptor 2 complex (human) | 0.46% of 350,000 active | calcium dye fluorescence (FLIPR); percent of saturating CRF peptide response | AID 588473, 2011;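 active = activation of at least 50%, plus an integration ratio under a set limit after plate pattern correction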
caTPT1 confirm: Candida albicans TPT1 inhibitors, confirmation, biochemical, fluorescence polarization, triplicate; 74% of 2,400 active; recombinant caTPT1, RNase T1 coupled; shares compounds with TPT1 inhibitor; inhibition, % at 5 µM;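 active = inhibition above the primary screen limit, the mean inhibition of all tested compounds plus 3 SD, cut at about 25% in these data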
RNase T1 inh: RNase T1 inhibitors, counter-screen for TPT1 inhibitor project, biochemical, fluorescence polarization. 83% of 2,400 active. AID 2153, 2009. inhibition, % at 5 µM. RNase T1 cleavage, 1536-well. shares compounds with TPT1 inhibitor;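 active = inhibition above the solvent-only control well mean plus 3 SD, limit set per screening run, cut at about 23% in these data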;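 note: inhibitors block cleavage so intact labeled substrate keeps polarization high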
Numbers stand for hits; n = inactive; x = not tested or not shown; ! = not confirmed by another sample.

SMILES | IDE cell activ | HNF4A DNA FP | TPT1 inhibitor | IDE inh | CRFBP-R2 agonist | caTPT1 confirm | RNase T1 inh
Cc1ccccc1N1C(=O)CC(=O)N(c2ccccc2C)C1=O | n | n | 31 | n | n | n | 22
ClCCN(CCCl)c1ccc(C=Cc2ccncn2)cc1 | x | n | x | x | n | x | x
COc1ccc(CN2Cc3cnnn3-c3ccccc3C2C)cc1 (stereo not drawn) | n | n | x | x | n | x | x
Cc1cccc(N2C(=O)NC(=O)/C(=C\c3cnc(-c4ccccc4)nc3)C2=O)c1 | n | n | n | n | n | x | x
COc1ccc(Cn2c(O)c(C=NCCCn3ccnc3)c(=O)[nH]c2=O)cc1 | n | n | n | n | n | x | x
O=C1NC(=O)N(c2ccccc2)C(=O)/C1=C/c1ccoc1 | n | n | 113 | n | n | 60 | 74
Cc1cccc(NC(=O)COC(=O)c2cc(C)n(C3CC3)c2C)c1 | n | n | x | n | n | x | x
Cc1ccc(N2C(=O)NC(=O)/C(=C/c3cnc(-c4ccccc4)nc3)C2=O)cc1C | n | n | 25 | n | n | n | n
O=C1CC2OCC=C3CN4CCC56c7ccccc7N1C5C2C3CC46O (stereo not drawn) | x | n | x | x | x | x | x
COc1cc(/C=C2/C(=O)NC(=O)N(c3ccccc3)C2=O)ccc1O | n | n | n | n | n | x | x
CC1NC(=O)NC(=O)C1Br (stereo not drawn) | n | n | x | x | n | x | x
CN1C(=O)C(=Cc2ccc(N3CCCCC3)o2)C(=O)N(C)C1=S | n | n | 85 | n | 133 | 105 | 111
O=C(NC1CCCCC1)N1Cc2cc(-c3ccccc3)ccc2-n2nncc2C1 | x | n | x | x | x | x | x
CCCCn1c(=O)c(C=Nc2cccnc2Cl)c(O)n(CCCCl)c1=O | n | n | 30 | n | n | n | n
C=CCn1c(=O)c(C=Nc2c(OC)cccc2[N+](=O)[O-])c(O)n(CCCC)c1=O | n | n | 51 | n | n | 30 | 39
COc1cc2[nH]c(=O)n(-c3cccc(Cl)c3)c(=O)c2cc1OC | n | n | n | n | n | x | x
CCn1c(O)c(C=Nc2ccc(N3CCOCC3)cc2)c(=O)n(CC)c1=S | n | n | 66 | n | 97 | n | n
COCCNC(=O)Cn1cc(/C=C2\C(=O)NC(=O)N(c3ccccc3F)C2=O)c2ccccc21 | n | n | 27 | n | n | n | n
CCCCCCn1c(O)c(C=Nc2c(C)n(C)n(-c3ccccc3)c2=O)c(=O)[nH]c1=O | n | n | n | n | n | x | x
C=CCN1C(=O)/C(=C/c2ccc(N3CCOCC3)o2)C(=O)NC1=S | n | 80 | 121 | n | n | 143 | 137
O=C1NC(=O)N(Cc2ccco2)C(=O)/C1=C\c1cccn1CCOc1ccc(Cl)cc1 | n | n | 62 | n | n | n | n
O=c1[nH]c(=O)n(C2CCCCC2)c(O)c1C=Nc1ccc(N2CCOCC2)cc1 | n | n | n | n | n | x | x
Cc1cccc(OCCn2cccc2/C=C2/C(=O)NC(=O)N(Cc3ccco3)C2=O)c1 | x | n | 29 | n | n | n | 24
O=c1[nH]c(=O)n(Cc2ccco2)c(O)c1/C=N/N1CCCCC1 | n | n | 24 | n | n | 29 | 40
CCc1ccc(N2C(=O)NC(=O)/C(=C/c3cccn3CCOc3ccc(C)cc3)C2=O)cc1 | n | n | n | n | n | x | x
SMILES | IDE cell activ | HNF4A DNA FP | TPT1 inhibitor | IDE inh | CRFBP-R2 agonist | caTPT1 confirm | RNase T1 inh
CCCCN=Cc1c(O)n(-c2c(C)cc(C)cc2C)c(=O)[nH]c1=O | n | n | 33 | n | n | 34 | 45
O=C1NC(=S)N(c2ccccc2)C(=O)/C1=C/c1ccco1 | n | n | n | n | n | x | x
Cc1ccc(-n2c(O)c(C=NCCN(C)C)c(=O)[nH]c2=O)cc1 | n | n | n | n | n | x | x
CC12CCC3C(CCC4CC(=O)OCC43C)C1CCC2O (stereo not drawn) | n | n | x | x | n | x | x
COC(=O)Cn1cc(/C=C2\C(=O)NC(=O)N(c3ccc(OC)cc3)C2=O)c2ccccc21 | n | n | 25 | n | 81 | n | n
Cc1ccc(N2C(=O)NC(=O)/C(=C\c3ccsc3)C2=O)cc1C | x | x | 28 | n | x | 52 | 66
COC(=O)C1=C(c2ccccc2OCc2ccccc2)C[C@@H]2CC[C@H]1N2C(=O)NCc1ccc([N+](=O)[O-])cc1 | n | n | x | n | n | x | x
CN1CCC2(CC1)C(C#N)=C(N)NC(S)=C2C#N | n | n | 50! | n | n | n | 28
COc1ccc2[nH]cc(C3=CCNCC3)c2c1 | x | x | 52 | n | x | 61 | 72
O=c1[nH]c(=O)n(-c2cccc(F)c2)c(O)c1/C=C1\C=Nc2ccccc21 | n | n | 37 | n | n | n | n
Cc1cccc(N=Cc2c(O)n(C)c(=O)n(C)c2=O)c1 | n | n | n | n | n | x | x
C=CCn1c(=O)c(C=Nc2cccc([N+](=O)[O-])c2)c(O)n(CCCC)c1=O | n | n | 113 | n | n | 36 | 47
O=c1[nH]c(=S)n(-c2ccc(Cl)cc2)c(O)c1C=Nc1ccc(N2CCOCC2)cc1 | n | n | 30 | n | 53 | n | n
COc1ccc(Cn2c(N)c(C(=O)NCc3ccco3)c3nc4ccccc4nc32)cc1 | n | n | 48 | n | n | n | n
CN1C(=O)C(=Cc2ccc(N3CCCCCC3)cc2)C(=O)N(C)C1=O | n | n | n | n | n | x | x
COc1ccc2c3c([nH]c2c1)C(C)=NCC3 | n | n | 44 | n | n | n | 31
O=C(N/N=C/c1c(O)n(CCc2ccccc2)c(=O)[nH]c1=O)c1ccncc1 | n | n | n | n | n | x | x
COc1ccc(N2C(=O)NC(=O)/C(=C\c3cn(C)c4ccccc34)C2=O)cc1 | n | 108 | 67 | n | 120 | 68 | 71
CCCCCCn1c(O)c(C=NCCCn2ccnc2)c(=O)[nH]c1=O | n | 67 | 134 | n | n | 73 | 89
CN1C(=O)C[N+]([O-])=C(c2ccccc2)c2cc(Cl)ccc21 | n | n | x | x | n | x | x
CC(=O)c1c(O)n(-c2cccc(Cl)c2)c(=O)[nH]c1=O (tested in a mixture with another compound) | n | n | 28 | n | n | 34 | 43
CCn1c(O)c(C=NCCN2CCOCC2)c(=O)n(CC)c1=S | n | n | 38 | n | n | n | 27
CCN(CC)c1ccc(C=C2C(=O)N(C)C(=S)N(C)C2=O)o1 | n | n | 93 | n | 88 | 102 | 112

High-throughput results from PubChem.
